Laboratory results published in PubChem BioAssay (NCATS).
Where “and” joins values, the source holds several entries; their conditions need not be identical. Equal entries are not always repeated. Results filed as inconclusive are left out. Calls of active or inactive are those of the source. Unless noted, no rule for the calls is given here.

What was measured:
[1] = qHTS profiling of the MIPE4 collection as inhibitors of Plasmodium falciparum (3D7) proliferation (AID 743344);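 also: scaled between DMSO vehicle wells and 0.29 µM artemisinin as full inhibition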; settings: P. falciparum 3D7 in erythrocytes, SYBR Green DNA fluorescence, 72 h; at 28.5 µM
How it was run: (§1)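 Parasite DNA was quantified by SYBR Green I fluorescence (ex 485, em 535 nm) after overnight lysis in saponin/Triton buffer at room temperature. Cultures at 0.3% parasitemia and 2.5% hematocrit were first exposed to compound for 72 h at 37 C; signals were normalised to artemisinin (0.29 uM) and vehicle wells.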

[2] = qHTS profiling of the MIPE4 collection as inhibitors of Plasmodium falciparum (DD2) proliferation (AID 743345); settings: P. falciparum Dd2 in erythrocytes, SYBR Green DNA, 72 h; at 28.5 µM unless noted
How it was run: as §1

[3] = qHTS profiling of the MIPE4 collection as inhibitors of Plasmodium falciparum (DD2) proliferation (Rep 2) (AID 743346); settings: P. falciparum Dd2 in erythrocytes, SYBR Green DNA, 72 h; at 28.5 µM
How it was run: as §1

[4] = qHTS profiling of the MIPE4 collection as inhibitors of Plasmodium falciparum (HB3) proliferation (AID 743347);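 also: plate controls were DMSO vehicle wells for no effect and artemisinin wells for full effect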; settings: P. falciparum HB3 in erythrocytes, SYBR Green DNA, 72 h; at 28.5 µM
How it was run: as §1

[5] = High-throughput drug toxicity screening in the BPDCN cell line Gen2.2 (AID 1224824); settings: Gen2.2 BPDCN cells; at 45.8 µM (top of the series);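 also: cells exposed to compounds for 48 h before reading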
How it was run: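 CellTiter-Glo luminescence read after 48 h compound exposure at 37 C defines viability; percent activity set with DMSO as 100% and bortezomib (9.2 uM final) as 0%. 500 exponentially growing cells per well, RPMI plus 10% FBS.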

[6] = High-throughput drug toxicity screening in the BPDCN cell line Cal-1 (AID 1224825); settings: Cal-1 BPDCN cell viability, qHTS; at 45.8 µM (top of the series)
How it was run: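 Viability of the BPDCN line Cal-1 is measured as ATP-based luminescence (CellTiter-Glo) following 48 h incubation with compounds. Percent activity uses DMSO-treated wells as 100% and 9.2 uM bortezomib as 0%.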

[7] = qHTS profiling for inhibitors of Plasmodium falciparum (3D7) proliferation (AID 743322);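 also: infected erythrocytes exposed to compound for 72 h before lysis; 100% = DMSO vehicle wells and 0% = 0.29 µM artemisinin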; settings: P. falciparum 3D7 proliferation; at 28.7 µM (top of the series) unless noted
How it was run: as §1

[8] = qHTS profiling for inhibitors of Plasmodium falciparum (DD2) proliferation (AID 743323); settings: lower = more inhibition; at 28.7 µM (top of the series) unless noted
How it was run: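 1536-well qHTS; infected RBCs 0.3% parasitemia/2.5% Hct final; cpd 72 h 37 C 5% CO2; lysis buffer + SYBR Green I, o/n RT dark; FI 485/535; norm. to 0.29 uM artemisinin and DMSO, plate-stack corrected.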

[9] = qHTS assay for cell viability of HEK293 cells (AID 743288; active = well fitted cell-killing curve with a large enough effect; also: % is scaled to controls: 0 for no effect and ±100 for the full control effect; nearly all actives have a fitted effect of over 50% in size); settings: ATP luminescence (CellTiter-Glo), 18 h; max response: stronger effect = lower value
How it was run: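 Readout is luciferase-coupled ATP content (CellTiter-Glo luminescence, 30 min room temperature) as a measure of metabolically competent cells. Parental HEK293 cells were plated 5 h or more before compound addition, then treated 18 h at 37 C.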

[10] = qHTS assay for cell viability of the p53RE-bla HCT-116 cell line (AID 743292; active = well fitted cell-killing curve with a large enough effect; also: % is scaled to controls: 0 for no effect and ±100 for the full control effect; nearly all actives have a fitted effect of over 55% in size); settings: p53RE-bla HCT-116 viability, ATP luminescence, 16 h; series mostly up to 95 µM
How it was run: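 Viability of compound-treated p53RE-bla HCT-116 cells is taken from ATP-dependent luciferase luminescence. Treatment lasts 16 h at 37 C after a 5 h settling period; detection follows 30 min at room temperature.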

SMILES | parasite growth, % of DMSO control [1] [%] | parasite growth remaining, % of DMSO control (lower = more inhibition) [2] [%] | parasite growth, % of control (lower = inhibition) [3] [%] | growth, % of control [4] [%] | cell viability, % of control (lower = more cytotoxic) [5] [%] | viability (% of control) [6] [%] | remaining parasite growth % (stronger effect = lower value) [7] [%] | activity, percent of control [8] [%] | max response [9] | Potency [10]
CC(=CCCC1=CCC(C2=CC(=O)OC2O)OC1O)CCC1=C(C)CCCC1(C)C (stereo not given) | 15.8 | 44.2 | 72 | 36 | 124 | 103 |  |  |  | 
C1=C2CCCN[C@H]2[C@@H]2C[C@H]1[C@@H]1CCCCN1C2 | 71.7 | 84.7 | 69.3 | 94.5 | 131 | 105 |  |  |  | 
CCOC(=O)Nc1ccc(NCc2ccc(F)cc2)cc1N | 12.8 | 13.7 | 30.4 | 15.1 | 120 | 105 |  |  |  | 
O=C(NCC1CCOCC1)c1cnc(Nc2ccc(Cl)cc2Cl)nc1C(F)(F)F | 52.4 | 102 | 52.2 | 49.9 | 7.01 | 7.59 |  |  |  | 
CC(C)(O)C=CC(=O)[C@](C)(O)[C@H]1[C@H](O)C[C@]2(C)[C@@H]3CC=C4[C@@H](C=C(O)C(=O)C4(C)C)[C@]3(C)C(=O)C[C@@]12C | 5.63 | 7.06 | 21.6 | 7.62 | 4.04 | 2.59 |  |  |  | 
CC(=O)O[C@@]12CO[C@H]1C[C@H](O)[C@@]1(C)C(=O)[C@H](O)C3=C(C)[C@@H](O)C[C@@](O)([C@@H](OC(=O)c4ccccc4)[C@@H]21)C3(C)C | 60.1 | 94.5 | 42.4 | 34.8 | 42 | 20.6 |  |  |  | 
C#CC1(O)CCC2C3CCC4=CC(=O)CCC4(C)C3CCC21C (stereo not given) | 78.6 | 106 | 88 | 89 | 168 | 100 |  |  |  | 
CO[C@H]1CCC(O[C@H]2C[C@H]([C@]3(C)CC[C@]4(C[C@H](O)[C@@H](C)[C@@H]([C@@H](C)C=C(C)C(=O)[C@H](C)C[C@H](C)C(=O)O)O4)O3)O[C@]3(O[C@@H]([C@H]4O[C@@](O)(CO)[C@H](C)C[C@H]4C)C[C@H]3C)[C@H]2C)O[C@H]1C (stereo not given in full) | 11.2 | 5.36 | 23.1 | 8.74 | 92 | 72.5 |  |  |  | 
COc1cc([C@@H]2c3cc4c(cc3[C@@H](O)C3COC(=O)C32)OCO4)cc(OC)c1O (stereo not given in full) | 64.9 | 88.5 | 64.3 | 66.2 | 6.47 | 5.19 |  |  |  | 
C[C@H]1CCCC=CC2C[C@H](O)C[C@@H]2[C@H](O)C=CC(=O)O1 (stereo not given in full) | 4.99 | 9.17 | 9.15 | 2.99 | 4.51 | 4 |  |  |  | 
CC(C)(C)[C@]1(O)C[C@@H]2OC(=O)C[C@@]23C(=O)O[C@@H]2OC(=O)[C@H](O)C213 (stereo not given in full) | 95 | 99.7 | 81.5 | 75.6 | 106 | 124 |  |  |  | 
O=C(Oc1ccc([N+](=O)[O-])cc1)N1CCN(Cc2cccc(Oc3ccccc3)c2)CC1 | 95.8 | 92.5 | 181 | 96.4 | 151 | 54.4 |  |  |  | 
c1cc2c(cc1[C@H]1OC[C@H]3[C@H]1CO[C@H]3c1ccc3c(c1)OCO3)OCO2 | 104 | 91.9 | 126 | 107 | 197 | 91 |  |  |  | 
CC1=NN=C(c2ccc(N)cc2)c2cc3c(cc2C1)OCO3 | 133 | 108 | 93 | 685 | 244 | 12.1 |  |  |  | 
O=[N+]([O-])c1ncc[nH]1 | 89 | 99.8 | 101 | 81.7 | 102 | 122 |  |  |  | 
Oc1ccc2c3c1O[C@H]1c4[nH]c5c(c4C[C@@]4(O)[C@@H](C2)N(CC2CC2)CC[C@]314)C[C@@]1(O)[C@H]2Cc3ccc(O)c4c3[C@@]1(CCN2CC1CC1)[C@H]5O4 | 10.3 | 25.9 | 13 | 4.03 | 143 | 119 |  |  |  | 
CC(C)[C@]12O[C@@H]1[C@@H]1O[C@]13[C@]1(O[C@H]1C[C@@H]1C4=C(CC[C@@]13C)C(=O)OC4)[C@H]2O | 56.9 | 77 | 49.4 | 44.2 | 4.5 | 2.1 |  |  |  | 
CN1CCN(c2ccc([N+](=O)[O-])c3no[n+]([O-])c23)CC1 | 77.4 | 95.3 | 86.4 | 99.7 | 4.61 | 4.53 |  |  |  | 
C/C=C(/C)C(=O)O[C@H]1C(C)=C2[C@H]([C@@H]1OC(=O)CCCCCCC)[C@@](C)(OC(C)=O)C[C@H](OC(=O)CCC)[C@@]1(O)[C@H]2OC(=O)[C@@]1(C)O |  |  |  |  |  |  | -0.149 | 1.02 |  | 
CCCC[N+]1(C)[C@H]2CC(OC(=O)[C@H](CO)c3ccccc3)C[C@H]1[C@H]1O[C@H]12 (stereo not given in full) | 98.9 | 100 | 86.4 | 52.3 | 119 | 120 |  |  |  | 
C[C@](O)(COc1ccc(C#N)cc1)C(=O)Nc1ccc(C#N)c(C(F)(F)F)c1 | 6.31 | 92.3 | 20.8 | 9.27 | 54.6 | 99.4 |  |  |  | 

SMILES | parasite growth, % of DMSO control [1] [%] | parasite growth remaining, % of DMSO control (lower = more inhibition) [2] [%] | parasite growth, % of control (lower = inhibition) [3] [%] | growth, % of control [4] [%] | cell viability, % of control (lower = more cytotoxic) [5] [%] | viability (% of control) [6] [%] | remaining parasite growth % (stronger effect = lower value) [7] [%] | activity, percent of control [8] [%] | max response [9] | Potency [10]
O=c1cccc2n1CC1CNC[C@H]2C1 | 71.3 | 90.9 | 53.7 | 52.1 | 51.5 | 13.3 |  |  |  | 
Clc1cnc(Oc2ccc(Oc3ncc(Cl)cc3Cl)cc2)c(Cl)c1 |  |  |  |  |  |  |  |  | -12.9% (inactive) | inactive
COC[C@H]1OC(=O)c2coc3c2[C@@]1(C)C1=C(C3=O)[C@@H]2CC[C@H](O)[C@@]2(C)C[C@@H]1OC(C)=O | 93.1 | 83.2 | 79.7 | 48.8 | 5.55 | 9.36 |  |  |  | 
CCNC(=O)CC1N=C(c2ccc(Cl)cc2)c2cc(OC)ccc2-n2c(C)nnc21 (stereo not given) | 26.1 | 93.8 | 70.5 | 42.1 | 15.2 | 11.7 |  |  |  | 
CCOC(=O)c1c(C(C#N)=CN)c2ccc(Cl)c(Cl)c2n1C | 90 | 97.1 | 149 | 89.6 | 130 | 94.3 |  |  |  | 
COc1cc2cc(c1Cl)N(C)C(=O)C[C@H](OC(=O)C(C)C)[C@]1(C)O[C@H]1[C@H](C)[C@@H]1C[C@@](O)(NC(=O)O1)[C@H](OC)C=CC=C(C)C2 | 14 | 16.8 | 21.9 | 9.61 | 10.1 | 4.31 |  |  |  | 
C[C@]12COC(=O)C[C@@H]1CC[C@@H]1[C@H]2CC[C@@]2(C)[C@H]1CC[C@]2(C)O | 89.9 | 96.6 | 93 | 93.7 | 122 | 111 |  |  |  | 
CN[C@@H]1Cc2cccc3[nH]c(=O)n(c23)C1 | 92.4 | 105 | 82.7 | 85.5 | 231 | 119 |  |  |  | 
CC(O)=C(C#N)C(=O)Nc1cc(Br)ccc1Br | 80.7 | 97 | 78.2 | 93.7 | 79.3 | 103 |  |  |  | 
COc1cccc2c1[C@]13CCN(CC4CC4)[C@H](C2)[C@]1(OC)CCC(=O)C3 | 98.3 | 102 | 31.9 | 69.1 | 99.3 | 111 |  |  |  | 
CC1(N2CCC(n3c([C@@H]4CCCNC4)nc4ccccc43)CC2)CCCCCCC1 | 5.01 | 11.2 | 19.4 | 6.13 | 17.2 | 5.69 |  |  |  | 
CCNC(=O)C[C@@H]1N=C(c2ccc(Cl)cc2)c2cc(OC)ccc2-n2c(C)nnc21 | 76.4 | 106 | 99.1 | 94.6 | 12.3 | 7.23 |  |  |  | 
C#C[C@]1(O)C=C[C@@H]2[C@@H]3CCC4=CC(=O)CC[C@@H]4[C@H]3CC[C@@]21CC | 10.4 | 59.4 | 26.2 | 41.2 | 62.7 | 74.7 |  |  |  | 
CC(N[C@H]1C[C@H]1c1ccccc1)c1ccc2c(c1)OCCO2 (stereo not given in full) | 90.6 | 74.9 | 64.1 | 60.1 | 154 | 96.1 |  |  |  | 
C[C@@H]1O[C@@H](O[C@@H]2C=C3CC[C@@H]4[C@@H](CC[C@]5(C)[C@H](c6ccc(=O)oc6)CC[C@@]45O)[C@@]3(C)CC2)[C@H](O)[C@H](O)[C@H]1O | 79 | 94.6 | 96.7 | 94.5 | 16.6 | 3.76 |  |  |  | 
C[C@@H]1CC[C@H]2[C@@H](C)C(=O)O[C@@H]3O[C@@]4(C)CC[C@H]1[C@]32OO4 | 22.6 | 7.95 | 7.78 | 7.52 | 95.1 | 98.1 |  |  |  | 
NC1=NC(=O)N2CC12 (stereo not given) | 49.2 | 93.9 | 46.3 | 68.6 | 8.27 | 7.57 |  |  |  | 
CN1[C@H]2CC(O)C[C@H]1[C@H]1O[C@H]12 (stereo not given in full) | 11.1 | 12.2 | 28.8 | 7.31 | 21.9 | 52.9 |  |  |  | 
CCCCCCCCc1ccc(O)cc1 |  |  |  |  |  |  |  |  | -15.8% (inactive) and -26% (inactive) | inactive
CCCCCCCCCCCCCCCC[N+](C)(C)C |  |  |  |  |  |  |  |  | -5.85% (inactive) | inactive
